Screens as filed in PubChem.
A selection: hits, their analogues and other compounds. The true share with any hit is near 19%.
IL-1B inflam inh = blocks inflammasome-driven IL-1 beta release; THP-1 LPS/ATP IL-1B secretion, AlphaLISA, 16 h; stronger effect = lower value; activity change, % at 57.5 µM; hit rate 4.7% among 360,000; AID 743279; in the data active = activity change below about -50%; inconclusive = mostly about -30% to -49%; also: % is scaled to controls: 0 for no effect and ±100 for the full control effect
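Secreted IL-1B measured by AlphaLISA bead assay after 16 h compound exposure of THP-1 cells; compounds (final up to 57.5 uM) added 1 h before LPS (250 ng/mL) and ATP (1.25 mM) stimulation; lower signal means less secretion.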
HepG2 viability = HepG2 cytotoxicity, counter-screen for TGF-b inhibitors | HepG2 CAGA-GFP viability, ATP luminescence, 18 h | Potency, µM (titrated, usually from 46.1 µM), for the others: at the top dose activity change, negative = cytotoxicity, most hits filed as cytotoxic | hit rate 0.76% among 410,000; also: potency is read from the fitted curve at half-maximal effect
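HepG2 CAGA-GFP cells (1000/well, DMEM with 1% FBS) received compound, then TGF-beta at 500 pg/mL final, and were incubated 18 hours at 37 degrees C. Viability was read by CellTiter-Glo luminescence. Media-only wells were set as complete cell-killing and DMSO as no toxicity.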
TGFb inhibitor = inhibitors of TGF-b signaling. HepG2 CAGA-GFP TGF-b/SMAD3 reporter, GFP fluorescence, 18 h; TGF-beta stimulated, 500 pg/mL final. Potency, µM (doses to about 46.1 µM), without a hit: top-dose activity, negative = inhibition, usual class: inhibitors. hit rate 1.2% among 410,000; also: potency is read from the fitted curve at half-maximal effect; % is scaled to controls: 0 for no effect and ±100 for the full control effect; nearly all actives have a fitted effect of over 65% in size
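First, reporter cells (HEPG2 CAGA-GFP) rested 2 h at 37 degrees C. Next, compounds were pinned in and TGF-beta added to 500 pg/mL final. After 18 h, GFP was imaged per cell and summed per well.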
TDP1 block = inhibitors of human tyrosyl-DNA phosphodiesterase TDP1; Potency, µM (doses to about 130 µM), for inactives: at the top dose activity change, negative = inhibition, actives largely listed as inhibitors; hit rate 0.28% among 350,000; Q9NUW8; recombinant TDP1, AlphaScreen DNA substrate cleavage; also: potency is read from the fitted curve at half-maximal effect; % is scaled to controls: 0 for no effect and ±100 for the full control effect; nearly all actives have a fitted effect of over 40% in size
Target sequence (Q9NUW8 whole entry, looked up): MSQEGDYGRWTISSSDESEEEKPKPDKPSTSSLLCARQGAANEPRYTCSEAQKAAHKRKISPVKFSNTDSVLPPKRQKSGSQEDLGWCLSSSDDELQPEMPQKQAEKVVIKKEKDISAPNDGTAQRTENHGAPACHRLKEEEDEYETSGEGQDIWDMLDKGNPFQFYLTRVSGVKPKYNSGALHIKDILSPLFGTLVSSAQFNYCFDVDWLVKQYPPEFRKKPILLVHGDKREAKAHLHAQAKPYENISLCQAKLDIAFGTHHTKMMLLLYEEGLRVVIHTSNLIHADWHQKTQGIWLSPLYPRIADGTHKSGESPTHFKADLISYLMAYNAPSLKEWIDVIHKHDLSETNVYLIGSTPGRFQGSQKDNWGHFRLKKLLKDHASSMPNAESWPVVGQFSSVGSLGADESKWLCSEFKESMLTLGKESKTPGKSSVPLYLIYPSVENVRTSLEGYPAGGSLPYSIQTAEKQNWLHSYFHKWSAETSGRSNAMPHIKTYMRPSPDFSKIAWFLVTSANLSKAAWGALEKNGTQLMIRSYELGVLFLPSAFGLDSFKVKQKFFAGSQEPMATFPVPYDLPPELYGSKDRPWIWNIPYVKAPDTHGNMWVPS
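Recombinant human Tdp1 (E. coli-expressed, 1 nM final) preincubated with compounds 15 min at room temperature, then 5'-biotin/3'-phosphotyrosine-FITC DNA substrate (15 nM final) added for 5 min. AlphaScreen beads (10 ug/ml final) added 10 min; cleavage lowers signal.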
TDP1 cell CPT = growth inhibition of DT40 Tdp1-/-;hTDP1 cells with camptothecin (screen for TDP1 inhibitors). Potency, µM (titrated, usually from 46.2 µM), inactives show at the highest dose activity change, negative = growth inhibition, usual class: inhibitors. hit rate 12% among 420,000. chicken DT40 Tdp1-/-;hTDP1 cells + 20 nM CPT, ATP luminescence, 48 h; also: potency is read from the fitted curve at half-maximal effect; % is scaled to controls: 0 for no effect and ±100 for the full control effect; nearly all actives have a fitted effect of over 55% in size
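Cell growth measured by CellTiter-Glo luminescence after a minimum 48 h, 37 C compound exposure with 20 nM CPT in Tdp1-knockout DT40 cells stably expressing hTDP1, seeded 400/well; qHTS titration format.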
TDP1 cell noCPT = qHTS for Inhibitors of human tyrosyl-DNA phosphodiesterase 1 (TDP1): qHTS in cells in absence of CPT; DT40 Tdp1-/- hTDP1 cells, no CPT, ATP luminescence, 48 h; Potency, µM (series often up to 46.2 µM), inactives show top-dose activity change, negative = growth inhibition, hits mostly inhibitors; hit rate 15% among 420,000; also: potency is read from the fitted curve at half-maximal effect; % is scaled to controls: 0 for no effect and ±100 for the full control effect; nearly all actives have a fitted effect of over 55% in size
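Seeded 400 DT40-hTDP1 cells/well (vehicle DMSO, no 20 nM CPT); pinned compounds; ≥48 hr at 37 °C; CellTiter-Glo luminescence as viability measure.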
Active calls of the source: *; u = inconclusive; x = no result shown; [ ] = remark or other dose. Unless noted, calls follow the shape of the dose curve; as a rule, active = well fitted curve in the direction sought with a large enough effect; inconclusive = small, poorly fitted or top-dose-only effect, or another doubt; inactive = no such curve, though single readings can be large; an effect the other way counts as inactive or inconclusive.

SMILES | IL-1B inflam inh | HepG2 viability | TGFb inhibitor | TDP1 block | TDP1 cell CPT | TDP1 cell noCPT
CC(=O)c1c(C)[nH]c(C2=NNC(=NC(C)(C)C)SC2)c1C | -21.1 | -4.6% | -1.9% | 8.0% | 16.5% | -13.2%
CC(c1ccon1)N(C)Cc1cn(Cc2ccccc2)nc1-c1ccc2c(c1)OCO2 (configuration not stated) | -29.0 | -21.7% | -0.4% | 2.7% | 18.4µM* | u
CCOC(=O)C1=C(C)N[C@@]2(O)c3ccccc3C(=O)[C@@]12O | -10.9 | 5.6% | -17.8% | 3.6% | -6.9% | -1.2%
Cc1ccc(CNC(=O)c2c(O)nc3cc(C)ccn3c2=O)cc1 | x | -9.6% | 8.7% | 0.0% | -6.0% | -4.6%
COc1ccc(Cl)cc1NC(=O)Cn1c(=O)n(Cc2nc(C)no2)c(=O)c2ccccc21 | x | 1.8% | -23.9% | 5.6% | -2.7% | -18.4%
Cc1cccc(COC[C@H](CC(C)C)N2CCN(C(=O)c3ccc(C(C)(C)C)cc3)CCC2=O)c1 | -70.2* | x | x | x | u | u
COc1ccc(CNS(=O)(=O)c2ccc(-c3cc(C(F)(F)F)on3)s2)cc1OC | x | -34.5% | 0.0% | 2.6% | 9.2µM* | 5.17µM*
COc1cccc(N2CCN(C(=O)CN3C(=O)NC(C)(c4ccc5ccccc5c4)C3=O)CC2)c1 (configuration not stated) | -14.2 | -0.9% | -28.7% | x | 13µM* | 16.4µM*
COc1cccc(C(CNc2ccc(S(=O)(=O)N3CCN(C)CC3)cc2[N+](=O)[O-])N(C)C)c1 (configuration not stated) | -16.4 | -2.4% | 0.0% | 11.9% | 23.1µM* | u
CC1(C(=O)NS(=O)(=O)c2ccc(F)cc2F)CCN1C(=O)CCc1ccccc1 (configuration not stated) | 9.0 | -0.3% | 19.3% | x | -2.9% | 0.2%
CN(C)C(=O)c1ccc(-c2cncnc2N2CCNCC2)cc1 | x | x | x | x | 10.4% | 1.6%
CCC(C(=O)Nc1cc(Cl)c(OC)cc1OC)c1ccccc1 (configuration not stated) | -1.4 | -1.8% | -11.9% | 4.3% | u | u
Cc1cccc(C)c1NC(=O)CCCN1C(=O)C(c2ccccc2)Oc2cccnc21 (configuration not stated) | -19.8 | -10.5% | 2.0% | 5.4% | u | -27.6%
COC(=O)c1c(NC(=O)CN2CCC3(O)CCCCC3C2c2cc(OC)ccc2OC)sc(C)c1C (configuration not stated) | -1.4 | -52.9% | -50.0% | 4.3% | 13µM* | 10.3µM*
CCOC(=O)C1CCCN(C(=S)Nc2ccc(Nc3ccccc3)cc2)C1 (configuration not stated) | -96.4* | 4.6% | 8.6% | 7.7% | u | 23.1µM*
Cc1ccc2c(c1)c(CC(NC(=O)c1ccccc1Oc1ccccc1)C(=O)O)cn2C(=O)OCc1ccccc1 (configuration not stated) | x | x | x | 6.2% | x | x
O=C(NCc1cc2ccccc2[nH]1)c1ccccc1F | -63.7* | -33.3% | 1.2% | x | -19.1% | -5.0%
CCOC(=O)c1ccccc1NC(=O)N(Cc1ccc(C)cc1)Cc1cccn1-c1nnc(N2CCCC2=O)s1 | x | -2.9% | -1.7% | 2.9% | 23.1µM* | 18.4µM*
Cc1cccc(N2CCN(C(=O)Cc3c(C(=O)O)c(C)cn3C)CC2C)c1 (configuration not stated) | x | 7.5% | -1.3% | -9.3% | -0.9% | 7.0%
COc1cc(C2C(C#N)=C(N)N(Nc3ccccc3)C3=C2C(=O)CC(C)(C)C3)ccc1OCc1ccccc1 (configuration not stated) | u | -23.3% | u | 11.4% | u | 20.6µM*
Cc1cnc(CNc2ccnc(-c3ccc(C(=O)N(C)C)cc3)n2)cn1 | x | x | x | x | -3.6% | 18.2%
Cc1cc(C(=O)C(=O)O)c(C)n1-c1ccc(Cl)c(Cl)c1 | u | -18.8% | 11.6% | -11.0% | 6.7% | -5.0%
COc1ccccc1N/C=C/c1onc(C)c1[N+](=O)[O-] | -17.2 | -29.1% | 3.0% | 1.6% | -28.7% | u
CCC(C)NC(=O)C1CCN(C(=O)c2cc3sccc3n2Cc2ccc(Cl)cc2)CC1 (configuration not stated) | x | -7.3% | u | 2.9% | 3.66µM* | 2.06µM*
Cc1cccc(C(=O)Nc2ccc3nc(SCC(=O)N4CCc5ccccc54)sc3c2)c1 | x | -7.0% | u | 2.6% | 5.8µM* | 4.61µM*
SMILES | IL-1B inflam inh | HepG2 viability | TGFb inhibitor | TDP1 block | TDP1 cell CPT | TDP1 cell noCPT
CCC(C)NC(=O)CNC(=S)N(Cc1ccccc1F)C1CCCCC1 (configuration not stated) | -0.9 | 7.3% | 3.3% | -2.6% | 3.1% | u
O=C(c1cc2sccc2n1Cc1ccc(F)cc1)N1CCN(c2nc3ccccc3s2)CC1 | -0.1 | -31.5% | -6.4% | 4.8%[56.1 µM] | 13µM* | 20.6µM*
CCN1CCN(c2c(Cl)cccc2NC(=O)c2ccc([N+](=O)[O-])cc2)CC1 | -12.2 | -14.6% | -22.2% | 3.1% | -28.9% | -9.6%
Cc1cccc(OCc2nc(CC(=O)Nc3ccc(Cl)cc3)cs2)c1 | x | -19.6% | -26.4% | 5.7% | 20.6µM* | u
O=C(CCS(=O)(=O)Cc1ccccc1F)N1CCc2ccccc2C1 | 21.5 | -3.4% | u | 6.2% | 23.1µM* | 16.4µM*
Cc1oc(-c2ccccc2NC(=O)c2ccccc2)nc1CNC(=O)c1c(-c2ccccc2)noc1C | x | x | x | x | 0.0%[9.04 µM] | -11.8%
COc1cccc(C2C(C(=O)Nc3ccccc3)=C(C)Nc3nc(-c4ccccc4)nn32)c1OC (configuration not stated) | x | -16.9% | u | x | 16.4µM* | u
Cc1nc(SCC(=O)Nc2cc(S(=O)(=O)N3CCOCC3)ccc2Cl)nc(C)c1C | 0.0 | -9.5% | -9.2% | 2.0% | u | -29.3%
CCOC(=O)c1c(C)oc2ccc(N(C(=O)c3ccncc3)S(=O)(=O)c3ccc(F)cc3C)cc12 | x | 14.1µM* | u | 4.2% | u | 23.1µM*
Cc1cccc(CNC(=O)c2cnc3sc(N4CCCCCC4)nn3c2=O)c1 | x | -21.6% | 0.0% | 8.4% | -16.2% | -8.7%
COc1ccc(Oc2nc(C)cc(C)c2C#N)cc1 | 33.5 | 7.3% | 7.4% | -2.8% | -20.6% | -5.4%
CCN(CC)C(=O)Cn1c(=O)n(Cc2ccc(C(=O)NCCc3ccc(OC)c(OC)c3)cc2)c(=O)c2ccccc21 | x | 2.4% | -7.2% | 2.7% | u | u
CCOc1ccccc1C(=O)NC(C)c1ccc2c(c1)OCO2 (configuration not stated) | 17.2 | -3.3% | 10.4% | 2.1% | 18.4µM* | u
CNC(=S)N(Cc1ccc(OC)cc1)C1CC(=O)N(c2ccc(Cl)cc2)C1=O (configuration not stated) | -21.9 | -31.8% | u | 5.3% | 16.4µM* | 18.4µM*
O=C(NC1CCN(Cc2ccccc2)CC1)c1cccc(Br)c1 | -25.3 | -49.7% | u | x | 16.4µM* | u
